# Experimental data: PubChem BioAssay AID1259336 (Sattelle Laboratory, UCL Respiratory, Division of Medicine, …, 2017)
# Values without a mark were called inactive. Activity calls are given as the source filed them. Rule as the data show it: active = log2 fold change growth below about -1.8; inactive = the rest.
# Assay: anthelmintic activity against nematode growth – whole organism, log2 fold change (AID 1259336);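 also: growth scored by imaging after five days at 20 °C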
# Conditions: C. elegans growth, anthelmintic screen; stronger effect = lower value
row,SMILES,log2 fold change growth
1,c1ccc(Oc2ccc(-c3cc(C4CCOCC4)[nH]n3)cc2)cc1,-0.254
2,CC[C@H](Sc1nc2ccccc2o1)C(=O)Nc1nnc(C)s1,0.272
3,CCCCOC(=O)Nc1cc2[nH]c(C3CCCCC3)nc2cc1N1CCCC1,-0.373
4,COc1cc(C2=NCCN2)ccc1-n1cc(-c2cccc(C3=NCCN3)c2)nn1,-0.901
5,O=C(OCc1ccccc1)N1CCC(c2cc(-c3ccncc3)c(-c3ccc(F)cc3)[nH]2)CC1,-0.374
6,O=C(NCCc1c[nH]c2ccccc12)c1cc2ccccc2oc1=O,0.481
7,CC(C)(C)n1nc(Cc2ccc(F)c(Cl)c2)c2c(N)ncnc21,-1.01
8,Cc1cc(Nc2ccc(C(F)(F)F)cc2)n2ccnc2n1,0.0805
9,COc1ccc(C2(C(=O)Nc3ccc(Br)cc3)CCCC2)cc1,-0.749
10,COc1ccc(Nc2ccccc2NC(=O)c2ccc(=O)[nH]c2)cc1,-0.31
11,OC[C@H]1O[C@@H](n2c3ccc(Cl)cc3c3c(-c4cc5ccccc5o4)ncnc32)C(O)[C@H]1O (stereo partly drawn),-0.877
12,O=C(c1ccc(F)cc1)N(CCNc1ccccc1)c1ccccc1,0.348
13,COc1cc(N[C@@H](C)CCCN)c2ncccc2c1,-0.0147
14,O=C(CN1CCOCC1)Nc1ccc2ncnc(Nc3ccc(OCc4cccc(F)c4)c(Cl)c3)c2c1,-0.76
15,Cc1ccc2nc(Cl)c(CNCc3cccs3)cc2c1,-0.121
16,O=C(Nc1ccc(N2CCNCC2)cc1)c1ccn2ncc(-c3cccc(Cl)c3)c2n1,-0.0705
17,Cc1ccc(NC(=O)c2nc[nH]c2C(=O)Nc2nc3ccccc3[nH]2)c(C)c1,-0.815
18,Nc1ncnc2n[nH]c(Cc3cccc4ccccc34)c12,0.242
19,NCC(=O)N1CCn2c(nc(-c3ccccc3)c2Nc2ccc3c(c2)OCO3)C1,0.0553

row,SMILES,log2 fold change growth
1,O=C(c1n[nH]c2c1CCCC2)N1CCN(Cc2ccc3c(c2)OCO3)CC1,0.387
2,CN1CCN(c2nccc3[nH]c(-c4cccc(F)c4)cc23)CC1,-0.0356
3,CC(C)(C)c1ccc(N[C@@H]2CCCC[C@H]2NC(=O)c2ccco2)cc1,0.519
4,C[C@H](Oc1cccc(Cl)c1)C(=O)Nc1ccc2oc(-c3ccncc3)nc2c1,0.206
5,CN1CCCC1CCO[C@](C)(c1ccccc1)c1ccc(Cl)cc1 (stereo partly drawn),0.213
6,CC1CCCN(C(=O)C(C)Nc2cc(Cl)ccc2N2CCOCC2)C1 (stereo not drawn),0.538
7,N#CCN(CCCCN1CCN(c2ccc(F)cc2)CC1)C(=O)OCc1ccccc1,0.194
8,O=C(Nc1cnc2ccccc2c1)c1cccc(-n2cnnn2)c1,0.489
9,CCN(CC)CCCN1CCN(C(=O)c2cccc(-c3noc(C(F)(F)F)n3)c2)CC1,-0.0333
10,COc1cccc(OC)c1C(=O)Nc1ccc(Cl)c(-c2nc3ccccc3s2)c1,-0.202
11,CS(=O)(=O)c1ccccc1C(=O)N(Cc1ccccc1)c1ccccc1,-0.293
12,O=C(Nc1ccc(F)c(-c2nc3ncc(-c4ccccc4)cc3[nH]2)c1)N1CCCC1,-5.81 (active)
13,FC(F)(F)c1nnc2ccc(Cl)nn12,-0.128
14,CNc1snc(C)c1C(=O)NCCOc1ccc(OC)cc1,-0.0598
15,COc1ccc(-c2nnc3ccc(-c4cccc(C(C)C)c4)cn23)cc1OC,-0.151
16,Cc1ccc(-c2cc(C(=O)Nc3cccnc3)c3cc(Br)ccc3n2)cc1,-0.0922
17,O=C(NC1CC1)c1ccc(N2CCOc3ccc(Cl)cc32)s1,-0.614
18,CC(=O)NC[C@H]1CN(c2ccc(N3CCSCC3)c(F)c2)C(=O)O1,0.00512
19,CC(C)n1nc(-c2cc3c(Cl)cccc3[nH]2)c2c(N)ncnc21,-2.56 (active)
